This is a sample that favours compounds with a hit; in the whole collection about 6.7% have one here.
BoNT-F LC inh – BoNT/F light chain protease inhibitors, primary screen, biochemical, flow cytometry, MLPCN library | Botulinum neurotoxin type F light chain protease (Clostridium botulinum) | Multiplex microsphere protease cleavage assay | inhibition, % at 10 µM | actives 0.22% (n = 360,000); in the data active means inhibition above about 35%, passing the limit was not always enough; inconclusive means no clear call, values can overlap the other calls; further: plate controls were buffer without enzyme for full effect and enzyme alone for no effect
Autofluor counter – compound fluorescence in toxin protease inhibitor counterscreen | AID 624483 | compound autofluorescence counterscreen, microsphere flow cytometry; stronger effect = higher value | actives 3.1% (n = 360,000) | fluorescence intensity (concentration not given with the values); in the data active means fluorescence intensity above about 16000; inconclusive means no clear call, values can overlap the other calls
Anthrax LF prot – Bacillus anthracis LF protease inhibitors, primary screen, biochemical, multiplex microsphere, MLPCN library. Lethal factor (Bacillus anthracis), P15917. multiplex microsphere protease cleavage assay. inhibition, % at 10 µM. actives 0.12% (n = 360,000). AID 588501, 2011; further: plate controls were buffer without enzyme for full effect and enzyme alone for no effect
BoNT A protease – BoNT/A light chain protease inhibitors, primary screen, biochemical, flow cytometry, MLPCN library | Botulinum neurotoxin type A light chain protease (Clostridium botulinum A str. ATCC 3502) | multiplex microsphere protease substrate cleavage | inhibition, % at 10 µM | actives 0.17% (n = 360,000) | AID 588499, 2011; further: plate controls were buffer without enzyme for full effect and enzyme alone for no effect
FBA Mtb inh – Mtb FBA enzyme inhibitors, primary screen, biochemical, fluorescence, strain H37Rv. Fructose-bisphosphate aldolase (Mycobacterium tuberculosis (strain ATCC 25618 / H37Rv)), …. purified M. tuberculosis FBA, fluorescence read-out. actives 2.3% (n = 360,000). inhibition, % at 1 µM; in the data active means inhibition above about 27%;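 further: 0% = vehicle and 100% = reference inhibitor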
GDH-TPI counter – GDH-TPI coupling enzyme inhibitors, primary screen, artefact control for M. tuberculosis FBA inhibitor project, biochemical, absorbance, full deck | GDH-TPI coupled enzyme counterscreen, NADH absorbance | inhibition, % at 4.8 µM | actives 1.2% (n = 360,000); in the data active means inhibition above about 30%;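 further: 0% = DMSO wells and 100% = wells lacking the enzyme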
Active calls of the source: *; ? = inconclusive; + = active, no number. Unless noted, no stated cut-off is given here; in the data, active means inhibition above about 30%; inconclusive means no clear call, values can overlap the other calls; inactive means below that.

SMILES | BoNT-F LC inh | Autofluor counter | Anthrax LF prot | BoNT A protease | FBA Mtb inh | GDH-TPI counter
COC(=O)C1=C(c2ccc(-c3ccccc3)c(F)c2)C[C@@H]2CC[C@H]1N2C(=O)NC1CCCCC1 | -1 | 3900 | -10 | 0 | 1 | 6
CC(C)(C)OC(=O)N1CC(O)CC1C(=O)OCC(=O)c1ccc(Cl)cc1 (stereo not drawn) | 8 | 20684* | -4 | 7 | -1 | 2
CCOC(=O)c1[nH]c2ccccc2c1N=CN(C)C | -3 | 2978 | -1 | 0 | 6 | -3
Cc1ccc(OCc2nnc(SCC(=O)Nc3cc(C)on3)n2C)cc1 | 2 | 21396* | -6 | 2 | 5 | -2
O=C(CCC1CCCC1)NNC(=O)c1cccc(Cl)c1 | -12 | 5772 | -2 | -2 | 0 | 3
Cc1onc(-c2ccccc2)c1C(=O)N/N=C/c1ccc(O)c([N+](=O)[O-])c1 | 9 | 6303 | -3 | 2 | -7 | 35*
CC1CCN(C2(O)C(=O)Nc3ccc([N+](=O)[O-])cc32)CC1 (stereo not drawn) | 5 | 2010 | -2 | 0 | 0 | 32*
Cc1ccc(Cc2cnc(NC(=O)/C(C#N)=C/c3ccc(-c4ccc([N+](=O)[O-])cc4)o3)s2)cc1 | 18 | 5142 | 7 | 5 | -4 | 4
Cc1cc(C(=O)OCC(=O)NC(C)(C)C)c2ccccc2n1 | -2 | 16530* | 0 | ? | 2 | 18
Cc1cnc(=O)[nH]c1SCc1cccc(C(F)(F)F)c1 | 13 | 5325 | 5 | 2 | 5 | -4
COCCn1c(-c2ccc(SC)cc2)nc2c1c(=O)[nH]c(=O)n2CC(C)C | 8 | 3613 | 1 | -1 | + | 21
CCOC(=O)CSc1nnc(CNC(=O)c2ccc(S(=O)(=O)N3CCCCC3)cc2)n1C | 7 | 20926* | -5 | 5 | 2 | -4
COc1ccc(NC(=O)CCC(=O)OC(C(=O)c2ccccc2)c2ccccc2)cc1 (stereo not drawn) | 0 | 20295* | -4 | 0 | 0 | -12
Cc1nc(NC(=O)c2ccc(Br)s2)sc1C(=O)N(C)C | -2 | 16535* | 1 | ? | 0 | 35*
Cc1cc2nc(-c3ccc[nH]c3=O)n(Cc3ccccc3F)c2cc1C | 1 | 3324 | 0 | -1 | 14 | -3
COc1ccc(C)cc1NC(=O)COC(=O)c1ccc2c(c1)OCO2 | -8 | 2993 | -9 | 0 | 1 | 20
COc1ccccc1C(=O)Nc1ccc2c(c1)nc(CCNC(=O)c1ccccc1)n2C | -10 | 4137 | -1 | 2 | 2 | -5
O=C(CCC(=O)N1CCOCC1)c1ccc(F)cc1 | 0 | 3982 | -1 | 0 | -3 | -8
O=C(Nc1ccc2c(c1)nc1n2CCSC1)c1ccccc1 | 0 | 21018* | 5 | 0 | 4 | 5
CC(Sc1nnc(-c2ccco2)n1N)C(=O)NC1CCCCC1C (stereo not drawn) | 2 | 3346 | 1 | 1 | 2 | 19
COc1ccccc1S(=O)(=O)Cc1ccc(C(=O)N2CCN(c3ccccc3)CC2)o1 | 0 | 21717* | 0 | 0 | 1 | 1
Cc1cc(C)cc(NC(=O)N2CCCN(c3c(Cl)cncc3Cl)CC2)c1 | ? | 3740 | -1 | ? | -1 | 0
CN(C)C(=O)CSc1nnc(CCNC(=O)OC(C)(C)C)o1 | 4 | 22750* | -3 | 0 | -1 | 3
CCOC(=O)c1c(C)[nH]c(C)c1C(=O)CSc1ncccn1 | 5 | 21577* | -1 | 4 | 4 | -4
CN(CC(=O)NCc1ccccc1)S(=O)(=O)c1ccc2c(c1)CCC(=O)N2 | 4 | 3905 | -2 | 0 | 1 | 10
COC(=O)c1oc2c(c1C)C(=O)CC(C)(C)C2 | 0 | 3457 | -4 | 1 | 0 | -1
